Reference: PubChem BioAssay AID1508600 (Functional Genomics Laboratory (NCATS/FGL), 2020)
In all, about 53,000 sequences went through this assay and about 3,700 (7%) were called active. Only a selection was taken, and actives are over-represented in it overall. Unmarked numbers belong to inactive results.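 The calls were made as follows: active = gene knockdowns whose robust z-score for IL-1 alpha signal is at least 2 or at most -2, so actives lie on both sides; inactive = the rest.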

test: Components of the Cytosolic LPS Sensing Pathway: Gene Identification via Genome-wide siRNA Screen; conditions: RAW264.7 macrophages, IL-1a HTRF, actives lie on both sides, screened at 100 nM (by protocol), cells primed 5 h with Pam3CSK4 first
Excerpt: Non-canonical inflammasome activation by cytosolic LPS is a critical component of the host response to Gram-negative bacterial infection, however we lack a comprehensive understanding of the cellular processes that control this pathway. Here we describe a genome-wide siRNA screen to identify genes regulating the mouse macrophage IL-1 alpha response to cytosolic LPS.
RAW264.7 cells were maintained in complete DMEM media, comprising DMEM with 4.5 g/L glucose, 10% FBS (Gemini Bio-Products, West Sacramento, CA), 2 mM Glutamine (Lonza) and 20 mM HEPES (Lonza), hereafter complete DMEM.
The RNAi screen was conducted in 384-well format using the Ambion Silencer Mouse Genome siRNA Library (#4391425), which consists of three unique, nonoverlapping, nonpooled siRNAs for each of 17,000 gene targets. siRNA reagents ([…]) were stamped into 384-well white flat-bottom microplates (Corning, 3570) using a Velocity11 VPrep liquid handling system (Agilent) integrated into a BioCel robotic platform (Agilent) in columns 1-22, leaving columns 23-24 empty for negative (Ambion, Negative control #1) and positive (mouse Casp4) controls, respectively. The median value of each plate's negative control column was used to normalize sample wells, and the positive control was used to assess transfection efficiency and assay performance.
Lipofectamine RNAiMAX Transfection Reagent ([…]; Invitrogen) was added in […] serum-free, antibiotic-free media to plate wells using a Thermo Scientific Matrix WellMate and Microplate Stacker. Plates were incubated for 45 min at room temperature to allow for the sufficient formation of siRNA-lipid complexes. Cells were seeded at a density of 1x10^4 cells per well in 20 microL media containing 20% (vol/vol) FBS without antibiotics. The final concentration of siRNA in each well was 100 nM. Cells were cultured for 48h at 37 degrees C in 5% CO2 before addition of […] of TLR ligand Pam3CSK4 for 5 hours. The medium was then removed, replaced with […] growth media and cell were transfected with […] of LipidA and TransIT-TKO (Mirus) for 24 hour. At the end of the LipidA treatment, […] of supernatant was transferred to a 384 Greiner Bio-one non-binding low volume plate and […] of IL-1a HTRF reagent (Cisbio, 62MIL1APEH) was added and incubated at room temperature overnight. The plates were read on an EnVision plate reader (PerkinElmer). Cell viability was measured by adding 20ul Cell Titer Glo to the original plate and running a luminescence read on the EnVision. The quantified IL-1a signal for each siRNA gene-targeted well was divided by the median of the negative control wells and multiplied by 100 to achieve a negative control normalized value for each well/siRNA. This normalized value was then used to generate a robust z-score by first taking the log of each value and then by subtracting the median and dividing by the […].

Sequence	z-score
GGAGAUUUACUCACAGUUCTT against Kcnip4	1.26
GCAUGAACUUACCCUAUUATT against Vmn1r197	-1.25
CCUUCAUGCAACAGCUACUTT against Nckap5l	-2.57 (active)
GGCGGAAGCCAUCUAACUUTT against Arhgef4	-0.519
CCAUUAUCCUGGUGUGUAUTT against Olfr1362	-0.0735
GGUAAUACCACCUCACCUUTT against Fam214b	-0.0713
CGACUUUGGACAAAAAUUGTT against Kdm2a	0.638
GGUUGGAGUUAUAGAUUUUTT against Rufy3	1.42
GGAAAAUCUGGAGUUCUUCTT against Npas1	1.3
GGUGAACCUGGAAGAACUATT against Manea	1.64
GCGACGAGAAGAAUCUGCUTT against Mtcl1	-0.641
GGUUUGAAUUCAAGUUCAUTT against Klhl5	0.616
CCAGACCUGUGGUAAUCUATT against D3Ertd751e	-0.875
GGAAGAGGCUAUUGCAUCGTT against Atrnl1	-0.768
GGAUCAUCUCUUUGGGCUGTT against Tmem37	0.127
GCAAGUGAUGAAUGCUUACTT against Ncln	-2.62 (active)
GGAAAAGGUCAUUAUCAUUTT against Hsf3	-2.11 (active)
CCCUGUUAAGGAAUGCAAATT against Chil1	0.367
GGUUAGAAAACAAUAUCAGTT against 9530053A07Rik	0.88
GGAUCUUGAAGCCAAAUACTT against Ccdc127	2.56 (active)
GGCAAAGUACUACGUGCAGTT against Sh3bp5	-0.225
GGUCAUCCGAGAUUUCACCTT against Elavl3	-0.944

Sequence	z-score
CCGCUUUUCAUAACACGAATT against Obp2a	0.037
GGCUAGCAGGAUCAGCAUCTT against Rnf212	0.617
GGAGGAUGAGGAUUUUGAUTT against Spsb3	2.16 (active)
GGCUGUGGUGCUCAAUAAGTT against Clstn2	-1.29
GGACGCGGGAAAAAUGUUCTT against Hnrnpab	1.37
GGAUGAGGACAAGUGCUCUTT against Agpat4	-3.47 (active)
CGCAGACAAGAAAUGAAGGTT against Hnf4aos	-1.98
GCAGCUAAGCACUGGAAAATT against Coq4	0.318
GGAUGAGAGUCCACAGCAATT against Lpar3	-1.26
GGAUCUGGUUGGCAAGCAUTT against Krt33a	2.87 (active)
GGGAAGUCAUUCACAUAUUTT against Rab39b	-1.58
GGACAAGAAUAAGUACAACTT against Rpl5	-0.918
GGGCAUGAAUGGUUACUUATT against Mllt6	1.24
GGAGUUGGUUCUGUGUUAUTT against Tcf7l2	-0.271
UUUAUACUUCCCUGAUUUUTT against Olfr943	-0.409
GGCCGAGAGUAUUUCUACATT against Efna5	-0.254
GGUUUGUGGAUGACAACGGTT against Mtf1	0.216
GCAGUCUCCAAUUGAGAUUTT against Car13	-0.0313
GCAGCCAAGUGGGUAACUUTT against Nicn1	0.474
GCUGCUGUGACUUAGAUAATT against Cds2	-0.668
CCACUGCACUGUAAAUCAATT against Glrx5	-1.41
GCCCGAAUACAGGAAGAUCTT against Hspg2	1.42

Sequence	z-score
GCGAAUCUUGCUUCUGACCTT against H4c8	-2.13 (active)
GCUCUUAGAGAUUUGUUUGTT against Usp14	0.389
GGCUUCAUAAGAUCAAAGATT against Lca5l	-2.88 (active)
GGGCAAAUCCUUUAGUUUGTT against Siae	-0.62
GGACAACAUUAUAGGAAAGTT against Neu3	2.36 (active)
GGACACAGAAAAAGUUGAATT against Tbc1d4	-0.0174
GGAGGAGAUUGUCCAGAAATT against Ecm1	1.2
GCUCAUAAUUUUGACAGCUTT against Cyp51	0.168
GAUCACACUGAAAUCAUCATT against Nudt11	-1.71
GCGCAGGAUGAGAAGUUCUTT against Slc43a3	3 (active)
GCUUGGUAGAGAUGUUAAATT against Ryr3	-0.119
GGUGGUUUUGUUUCUUUUUTT against Tab3	0.643
GCAACUCUGAGGUUGCUAGTT against Pgam1	-0.12
GCAACGUGGUCUAUGAAUUTT against Disp2	-0.694
GGAUUCACGAGCAUAAGCUTT against 1700020D05Rik	-1.31
GGCAGCAUUGAGUGUGUGATT against Asb13	2.53 (active)
GCAACUUGGGAACUCUUUGTT against Pnpla7	-1.77
GGUCCAGGUCUGAAUCUAGTT against Tra2b	2.48 (active)
GCAGAAAAACAUCCACGACTT against Spn	-2.01 (active)
GGUAGAAUGUGUGAUACCCTT against Rogdi	0.205
GCAUCAGGCCCGUUCAGAATT against Ddx4	3.23 (active)
CCGAGCAGUAUGUGAACGUTT against Cela1	3.56 (active)

Sequence	z-score
GGCCAUAUUUGUGACUGUGTT against Hao1	-1.58
GGCAACAGACAAACAGCCGTT against Ugcg	-1.54
GGAACCAGUGCUGCAUUUATT against Defb41	-2.05 (active)
GCCAAUCUGAACUUGUGUUTT against Plet1	-0.931
GGCUAUAAUGAACCAGCUGTT against Ubr3	-0.208
UCUAUCUCAUUACUAUUGUTT against Olfr190	0.649
CCUAGCAUGUUUCUUGCUATT against Rnft2	0.46
GGGAAGUGACCAUCAAGAATT against Slc8a3	2.56 (active)
CCAAGUAGAUAGGAAUUAUTT against Eps8	2
GGUAACAACUUUUAAGCCUTT against Prps2	-0.318
CCUUUGUGUCCUAACGGUGTT against Tubb2b	-0.158
GCUUAGAUCACCUAAUGACTT against Parp3	1.18
CCCUAUCGUGAUUUAUUGGTT against C130073F10Rik	-1.33
GGAUUACCGGCAGCUGGAATT against Dnm1	2.24 (active)
GGCUAUAGCAGCACAUUGGTT against Ylpm1	2.57 (active)
GGAGGAGUUUCGCUACGGATT against Sars2	-0.00587
GGUUAUACGCUUAGAUUUATT against Irx5	1.77
CCCACUUUCUUUGAUAACUTT against Bcl2l11	0.585
GGCCAAAUGACUGAGAUUGTT against Rcan3	1.35
GGACUAUCAUCUGAUGCCATT against Klhl18	2.45 (active)
GGAUCUAAAGGUGAGUCAATT against Dcaf12l1	-0.388
GGGCCAACUCAAAACAAAATT against Wdr37	-0.74

Sequence	z-score
GGUACAUGAAGAAAAGUAATT against Lrrc19	-0.243
GCUUUUCAUAUCUCUUGCATT against Olfr1385	0.408
GCAAGAACGCAAGAUUCAATT against Acoxl	0.581
GGAUGCCUGAGUGCUACAUTT against Lsm4	-0.837
CCACCCAAAAGUAAAAAGUTT against Rpp38	-1.29
GGUAAGGUUACAGCACUGATT against Chac2	-0.489
GCAUUUGGGCAACGAGAUGTT against Nr5a1	-1.3
GGAUAUUUAUUGUAUCCCATT against Col8a1	-0.918
CCAUUUAUGGGUUUUCUCUTT against Taar7b	0.12
GGAUGCCUUGAAGAAAUUATT against Olfr1044	1.34
CCAAUCGGUGAUCAAGAAATT against Tfap2e	-0.525
GGCCUUCAACGAUUCAAUCTT against Olfr770	1.35
GCUUUGAGCAGCUAGGUUATT against Tpcn2	3.78 (active)
GGACUUGGUGACUUACUUCTT against Smpdl3b	-1.42
GGUGGUAAUUUUUCUCAGATT against Agxt2	-1.74
GGAACUAGCCUUCACUGACTT against Rabggta	0.931
GGAUCCAACAAAUGUUAUUTT against Ccdc92	2.06 (active)
GCGGUCUGUGGUCUUAAAUTT against She	-0.449
GCACAGAGGUCAGUUAAAGTT against St8sia3	1
GGAAGAUACGUGCAAAAUGTT against Rbms2	-0.562
